In PMC11062922 (Nature Chemical Biology, 2023) one finds potency estimated from few doses data, which are given here for 2 compounds.

Common to all, as to design: species or system human, MV4-11 + K-562 + COLO205 + SK-N-BE2 + OVCAR-8
Assay [1] concerns BMP2K. The conditions noted are these: read-out: apparent Kd; compound concentrations:100 nM and 1000 nM (sheet 'Samples'); n = 1.
Assay [2] deals with MAP3K1. Particulars: read-out: apparent Kd; compound concentrations:100 nM and 1000 nM (sheet 'Samples'); n = 1.
The test system of assay [3] is MAP4K5. The conditions noted are these: read-out: apparent Kd; compound concentrations:100 nM and 1000 nM (sheet 'Samples'); n = 1.
Assay [4] relates to NUAK2. The conditions noted are these: read-out: apparent Kd; compound concentrations:100 nM and 1000 nM (sheet 'Samples'); n = 1.
The test system of assay [5] is PLK1. Particulars: read-out: apparent Kd; compound concentrations:100 nM and 1000 nM (sheet 'Samples'); n = 1.
For assay [6], the system named is STK10. Particulars: read-out: apparent Kd; compound concentrations:100 nM and 1000 nM (sheet 'Samples'); n = 1.
In assay [7] the test system is AURKB. The conditions noted are these: read-out: apparent Kd; compound concentrations: 100 nM and 1000 nM (sheet 'Samples'), CATDS: 8.5065344981926597E-2; n = 1.
Assay [8] has as its system FECH. Particulars: read-out: apparent Kd; compound concentrations: 100 nM and 1000 nM (sheet 'Samples'), CATDS: 9.1141958763267306E-2; n = 1.
Assay [9] has as its system FRK. The conditions noted are these: read-out: apparent Kd; compound concentrations: 100 nM and 1000 nM (sheet 'Samples'), CATDS: 0.20541048122338901; n = 1.
The subject of assay [10] is HCK. Particulars: read-out: apparent Kd; compound concentrations: 100 nM and 1000 nM (sheet 'Samples'), CATDS: 0.153376634791901; n = 1.
The test system of assay [11] is LCK. The conditions noted are these: read-out: apparent Kd; compound concentrations: 100 nM and 1000 nM (sheet 'Samples'), CATDS: 0.126638477949608; n = 1.
Assay [12] has as its system LYN. Particulars: read-out: apparent Kd; compound concentrations: 100 nM and 1000 nM (sheet 'Samples'), CATDS: 0.11348132537540701; n = 1.
In assay [13] the test system is MAP2K5. The conditions noted are these: read-out: apparent Kd; compound concentrations: 100 nM and 1000 nM (sheet 'Samples'), CATDS: 9.4476183920835705E-2; n = 1.
Assay [14] concerns TNK2. The conditions noted are these: read-out: apparent Kd; compound concentrations: 100 nM and 1000 nM (sheet 'Samples'), CATDS: 0.38594497215225099; n = 1.

`C[C@@H](Oc1cc(-n2cnc3ccc(OCC4CCN(C)CC4)cc32)sc1C(N)=O)c1ccccc1C(F)(F)F` [GSK326090A]: the potency estimated from few doses in assay [1] is 1900 nM; in assay [2], 1240 nM; in [3] it was 203 nM; in [4], 411 nM; in assay [5], 67.7 nM; in assay [6], 1720 nM.

For `Cc1ccc(C(=O)Nc2ccc(Nc3ccnc4cc(-c5nccs5)ccc34)cc2O)cc1.Cl` [GW494702A], the potency estimated from few doses was 1430 nM in assay [7]; 1090 nM in [8]; 152 nM in [9]; 267 nM in assay [10]; 412 nM in assay [11]; 547 nM in [12]. The results for the potency estimated from few doses in assay [13] and in assay [14] were 956 nM and 55.9 nM, respectively.
